Screens from PubChem BioAssay.
Bm FixLJ act: increases Burkholderia fixLJ two-component signaling. z-score (no concentration beside the values). AID 1918990. B. multivorans fixK-promoter GFP reporter, 18 h; stronger effect = higher value. hit rate 0.3% among 29,000;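 active = replicate mean overnight rise in green fluorescent reporter signal, 3 or more SD over negative controls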
Hits are given with their value; n = inactive. Only a selection was taken, and hits are over-represented in it overall.

SMILES	Bm FixLJ act
O=C(COC(=O)c1cc(-c2cccs2)nc2ccccc12)c1ccccc1	n
Cc1ccc(CSc2oc(-c3ccco3)nc2S(=O)(=O)c2ccc(C)cc2)cc1	n
COCc1noc(CNC(=O)c2ccc(N(C)S(C)(=O)=O)cc2)n1	3
CNC(=O)c1ccc(C)c(NC(=O)N2CCCN3CCCC3C2)c1 (stereo not drawn)	n
CCC(C)Sc1oc(-c2ccco2)nc1S(=O)(=O)c1ccc(C)cc1 (stereo not drawn)	5.5
CC(CCc1ccccc1)NC(=O)Cn1ncc2c3ccccc3n(Cc3ccccc3)c2c1=O (stereo not drawn)	n
Cc1cccc(-c2ccc(NC(=O)C3CCN(CCn4cnnc4)CC3)cc2)c1	n
Cn1c(=O)c2sccc2n2c(CCC(=O)N3CCN(c4ccccc4)CC3)nnc12	n
CCn1cc(CNC(=O)Cc2c(C)[nH]c3c(C)ccc(C)c23)c(C)n1	n
Cc1nc(CC(=O)N2CCCN(C(=O)CCn3cnnc3)CC2)cs1	n
CCC[C@H](N[C@@H](C)C(=O)N1[C@H](C(=O)O)C[C@@H]2CCCC[C@@H]21)C(=O)OCC	n
CCOc1cc(Br)c(C2C(C(=O)OC)=C(C)NC3=C2C(=O)c2ccccc23)cc1OCC (stereo not drawn)	n
